SMILES strings stand for the structures. The panel holds about 83,000 compounds, 20% with a hit somewhere; the sample as a whole holds those more often.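 The endpoint reported here, percent growth, reads 100 for growth as untreated, 0 for no net growth and -100 for all cells dead.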 Unmarked numbers belong to inactive results. Rule for the calls: active = growth percent below 10; inactive = the rest.

The assay relates to NCI-H23 lung. Briefly: NCI-60 one-dose screen, 48 h (100 = growth as untreated, 0 = no growth, -100 = all killed). As to conditions: 10 µM unless noted.
As to `COc1ccc(/C(C)=N/NS(=O)(=O)c2ccc(C)cc2)cc1OC`, the growth is 105%.
Consider `C[C@@H]1C(=O)N(C[C@@H](Cc2ccccc2)NC(=O)OCc2ccccc2)[C@]1(Cc1ccccc1)C(=O)OCc1ccccc1`, for which the growth was 37.1%.
In the case of `NC(=Nc1ccc(N)cc1)C(N)=Nc1ccc(N)cc1` it was 108%; in that of `N#Cc1c(NC(=O)c2ccccc2I)sc2c1CCCC2`, 73.4%.
The same measure for `Cc1ccc(Nc2ccc(Nc3ccc(C)cc3S(=O)(=O)O)c3c2C(=O)c2ccccc2C3=O)c(S(=O)(=O)O)c1`: 97.2%.
Consider `C=C1C(=O)O[C@H]2[C@H]1CC/C(Cn1cc(CNCCc3c[nH]c4ccc(Cl)cc34)nn1)=C\CC[C@@]1(C)O[C@@H]21`, for which the growth was 92.9%.
In the case of `Cn1cc(Nc2nccc(-c3ccc(N4CCCC4)c(C#N)c3)n2)cn1` it was 63.3%.
In the case of `CSc1ncc(C)c(Nc2ccc(Cl)cc2)n1`, the growth is 99.6%.
In the case of `COc1cc(/C=C2\C=C(c3ccccc3)N(CCc3ccccc3)C2=O)cc(OC)c1OC` it was 74.1%; in that of `O=c1cc(-c2ccc(OCc3ccccc3)cc2)oc2c(I)c(OCc3ccccc3)cc(OCc3ccccc3)c12`, 103%.
In the case of `CC(=O)Nc1nccs1` it was 95%; in that of `N[C@H]1CCC[C@@H]1NCCCCN1C(=O)c2cccc3cccc(c23)C1=O`, 71%.
On to `N=C(N)c1ccc(-c2ccc(-c3ccc(Cl)cc3Cl)o2)nc1`, for which the growth was 78%.
`O=C1N/C(=N/O)S/C1=C/c1cn(-c2ccccc2)nc1-c1ccccc1`: the growth was 88.1%.

The record behind these values is PubChem BioAssay (NCI).
